Laboratory results published in ChEMBL document CHEMBL4513216, “Probing the Open Global Health Chemical Diversity Library for Multistage-Active Starting Points for Next-Generation Antimalarials” (ACS Infect Dis, 2020).
About 2,100 (3.2%) of roughly 65,000 compounds showed an effect of 50% or more. The median lay at about -52%. Many of the other results were omitted from the sample, so strong results are more common in it than they were.

tested on: Plasmodium falciparum; experiment: Screen against P. falciparum Asexual Blood Stage (ABS), at 5uM; assay type: functional, Dd2; conditions: tested at 5 uM

Compound | INHIBITION
Cc1nnc2n1CCN(C(=O)C(C)Oc1ccc(C#N)cc1)C2 (stereo not drawn) | -140%
Cc1nc(CCNC(=O)c2cc(C(C)C)nn2C)sc1C | -66%
Cc1cc(-c2c[nH]nc2C2CCCCN2C(=O)c2ccccc2)on1 (stereo not drawn) | -6.99%
CCN1CCCC(O)(c2nc(C)c(CCOc3ccccc3Cl)s2)CC1 (stereo not drawn) | 21%
COc1ccccc1CNC(=O)COc1c(C)n(C)ccc1=O | -82.3%
C[C@@H](O)CNC(=O)c1nc(CC(=O)Nc2ccccc2)no1 | -40.2%
Cn1ccnc1-c1nccn1-c1cccc(CN2CCCC2)c1 | -2.05%
CC(C)N1CC[C@H]2[C@H](C[C@@H](Cn3cccn3)N2c2nccs2)C1 | 66.3%
Cc1ncc(CN2CCCC2)c2cc(C(=O)c3ccc(Br)cc3)oc12 | 67.5%
c1cnc(N2CC[C@@H](N3CCOCC3)[C@@H]2Cc2ccncc2)nc1 | -78%
c1cc(CN2CCCC2)cc(-n2ccnc2-c2ccncc2)c1 | 6.67%
O=C(Cn1ccnc1)N1C[C@@H]2CC[C@H](Oc3ccccc3Cl)[C@@H]2C1 | -43.2%
COc1c(CNCc2ccccc2Cn2cncn2)c(C)nn1C | 3.03%
COc1cccc(CNC2CCCOc3cc(C)ccc32)n1 (stereo not drawn) | 68.4%
Cc1ccc2c(c1)CN(C(=O)c1cccnc1)C(CN(C)C)CO2 (stereo not drawn) | 29.2%
CC(C)c1cccc(S(=O)(=O)NCCCN2CCC(O)CC2)c1 | 34.2%
Cc1c(NC(=O)N(C)CCO)cccc1OC1CCCC1 | -65.2%
Cc1ccc(-c2cc(C(F)(F)F)nc(N3CCOCC3)n2)s1 | -17.2%
N#CC1(NC(=O)Cc2cc(Cl)c3c(c2)OCCO3)CCC1 | -75%
O=C1CC2(CCCNC2)C(=O)N1Cc1cccc(F)c1 (stereo not drawn) | -47.2%
CN1CCc2nc(C3CCN(C(=O)CCC4CCCC4)CC3)ncc2C1 | -37.6%
Nc1nnnn1NCc1cccc(Cl)c1Cl | -65.4%
N#Cc1cccc(S(=O)(=O)N2CCCCC2CCN2CCCC2)c1 (stereo not drawn) | -4%
COC[C@]1(O)CCN(C2CCN(c3ccc(OC)cc3)CC2)CC1(C)C | -57.6%
CC(=O)NCCCNCc1ccc(Cl)c2cccnc12 | -36.6%
CC(NC1(CNS(C)(=O)=O)CCOCC1)c1ccccc1 (stereo not drawn) | 0.206%

Compound | INHIBITION
OC1(CN2CCCCC2)CCN(c2cc(C(F)(F)F)ccn2)C1 (stereo not drawn) | 39.2%
Cn1ccnc1CN1CCC2(CC1)CN(Cc1cccnc1)C(=O)CO2 | -38.8%
CNc1nc(C2CCCN2C(C)=O)nc2c1CN(C1CCCC1)CC2 (stereo not drawn) | -71.7%
CC(C)Oc1ccc(CN2CCC(c3n[nH]c4ncccc34)CC2)cc1 | -69.9%
CS(=O)(=O)N1CCN(C(=O)CCn2cccn2)CC1 | -7.11%
NC(=O)CCC1CCCN(Cc2cnc(N3CCCCC3)nc2)C1 (stereo not drawn) | -84.4%
Cc1cc(CN2C[C@@H](C)[C@@]3(CCN(C)C3=O)C2)oc1C | -1.06%
CC(C)N1CCCC(Cc2cncc(Br)c2)CC1 (stereo not drawn) | -20.1%
c1ccc(N2CCCC2)c(NCc2ccncc2)c1 | -27.2%
CN(C)C1CCN(c2cc(-c3ccccc3)nc3ccnn23)C1 (stereo not drawn) | 51.3%
Cc1ccc(CCC(=O)N2CCOCC2)cc1Cl | -148%
CCN1CCn2c(C)cnc2C12CCN(C(=O)CC(C)C)CC2 | -55.6%
O=C(CC1CC1)N1C[C@H]2CN(CC3CC3)C(=O)[C@H]2C1 | -64.7%
COc1ccc(OC)c(CNCc2c(C(C)C)nn(C)c2N(C)C)c1 | 69.3%
Clc1cccc(-n2cnnn2)c1N1CCCCC1 | -48.1%
Cn1ccnc1CN1CCC2(COCCN(Cc3ccsc3)C2)C1 (stereo not drawn) | 52%
Cc1ccc(C(=O)N2CCc3ncnc(-c4cnn(C)c4)c3CC2)o1 | -34.2%
CCc1nc(NCCCn2cccn2)c2c(n1)c(C)nn2CC | -75.8%
CC(C)COCCNC1CCN(c2ccccn2)CC1 | 61.2%
CC[C@H]1CN(C(=O)c2ccc(-n3cnnc3)nc2)CC[C@@]1(C)O | -129%
Cc1noc(C)c1CN1CCCC(CN(C(=O)OC(C)(C)C)C(C)C)C1 (stereo not drawn) | 54.1%
COc1ccc(C[C@H]2CN(Cc3ccoc3)CC[C@@H]2OC)cc1 | 64.8%
CCN1CCc2nc(N3CCOCC3)nc(NC(C)C)c2C1 | 16.7%
CS(=O)(=O)N1CCC2(CCN(C(=O)c3cccnc3)CC2)C1 | -35.5%
CCC1=N[C@@]2(CC[C@@H]3CN(Cc4ccc(F)cc4)C[C@@H]32)C(=O)N1C | 40.2%
CCN(Cc1ccncc1)C(=O)CCn1c(C)cc2ccccc21 | 56.5%

Compound | INHIBITION
Cn1cnc2c1CCN(CC(O)c1ccc3c(c1)OCCO3)C2 (stereo not drawn) | -106%
COCCNC(=O)[C@H]1CN(c2nnc(C)s2)C[C@H]2OCC[C@@H]12 | -167%
CN1CCC2(Cc3ccccc3CN(C(=O)CCN)C2)C1 (stereo not drawn) | -100%
O=C(Cc1ccccc1)N1CCC(c2nnc(-c3ccccn3)o2)CC1 | 2.71%
CC(C)Oc1ccccc1-c1cc(CN)ccc1F | 60.3%
Cc1ccc2c(c1)CCC21CCN(C(=O)CO)CC1 | -19.8%
CCc1cnc(CN(C(C)=O)C2CCN(Cc3nccn3C)C2)o1 (stereo not drawn) | 51.5%
CCCc1cncnc1N1CCC2(CCC(=O)N(C3CCCC3)C2)CC1 | 29.3%
Cc1cccc(N2CCOCC3(C2)CN(c2ccoc2)C(=O)CO3)n1 (stereo not drawn) | 66.9%
CCC(C)N(Cc1cccnc1)C(=O)c1ccc(F)c(O)c1 (stereo not drawn) | -68.4%
Fc1ccc(CN2CCCN(Cc3cscn3)CC2)cc1 | 43.6%
CC(C)Cn1nc(-c2ccc(C(=O)O)cc2)cc1-c1ccc(F)cc1 | -57.3%
COCCNc1ncc(-c2cccc(OC)c2)c(-c2nccn2C)n1 | 69.3%
c1ccc(CN2CCC3(CC2)CCN(c2ccccn2)C3)nc1 | 3.14%
CC(Nc1ncnc2c1CCNCC2)c1nc2c(s1)CCCC2 (stereo not drawn) | 9.93%
CN1CCC2(COCCN(Cc3cccc(C#N)c3)C2)C1 (stereo not drawn) | 57%
CN(CC(=O)NCC1CCCO1)Cc1nc2c(s1)CCCC2 (stereo not drawn) | -39.8%
CC(=O)Nn1ccc2c(nnc3c(-c4ccccc4)cnn32)c1=O | -65.6%
O=C(c1ccc(Cl)cc1)N1CCn2c(nn(-c3cccc(Cl)c3)c2=O)C1 | -1.25%
COCC(c1cccc(C(F)(F)F)c1)N(C)C(=O)c1cnccn1 (stereo not drawn) | 48.8%
CC1CCN(CCCNS(=O)(=O)c2cc(F)cc(F)c2)CC1 | 63.3%
CCOCCN1CCN(Cc2nc(CC(C)C)no2)CC1 | 18.6%
CC(C)(C(=O)NCC1CCN(Cc2cccnc2)C1)c1ccccc1 (stereo not drawn) | 53.2%
Nc1ncccc1C(=O)NCc1cccc(Br)c1 | -72%
Cc1ccc(S(=O)(=O)N2CC[C@H]3CO[C@H](CN(C)C)[C@H]3C2)cc1 | 12.4%
CN1CCO[C@@H]2CN(S(=O)(=O)c3ccccc3)CC[C@@H]2C1 | 33.8%

Compound | INHIBITION
Cc1ccc(CN(CCCN2CCOCC2)Cc2cnn(C)c2)o1 | -2.55%
COc1c(CNC2(c3noc(C)n3)CCC2)c(C)nn1C | -55.5%
CC(O)(CN1CCC(O)CC1)c1cccc(C(F)(F)F)c1 (stereo not drawn) | 58%
Cc1cc(C(=O)N2CCc3nc4sc(C)cc4c(=O)n3CC2)on1 | -73.5%
Cc1cc2c(cc1NC(=O)NC(C)(C)C)OCO2 | -23.5%
CC(C)c1nnc2n1CCN(Cc1ccc3c(c1)OCCO3)C2 | -93.4%
O=C(NCC1(Sc2ccccc2)CC1)c1ccc(=O)[nH]n1 | -22.5%
COC1CCN(CCNC(=O)NC(C)c2ccc(F)c(F)c2)CC1 (stereo not drawn) | 45.9%
Cc1noc(C)c1CN1CCC2(CC1)CN(c1ccccn1)CCO2 | 30%
Cc1ccc(S(=O)(=O)N2CCCCC(N3CCN(C)CC3)C2)cc1F (stereo not drawn) | 39.6%
O=C(c1ccncc1)N1CCC2(CC1)CCN(C(=O)c1cccnc1)C2 | -57.2%
Cc1cc(C)n(C2CN(CC(O)c3ccc(F)cc3)C2)n1 (stereo not drawn) | 62.8%
Fc1ccc(CN2CCCC2Cn2cccn2)c2ncccc12 (stereo not drawn) | 59.1%
COc1ccc(OC)c(C2CCN(C3CCOCC3)C2)c1 (stereo not drawn) | -74.2%
CNC(=O)CN1CCCC(Cc2ccccc2OC)C1 (stereo not drawn) | 61.9%
COC1[C@@H]2CC[C@H]1CN(c1nc(C)nc3sccc13)C2 (stereo partly drawn) | -88.3%
O=C(O)Cn1nc(C2CC2)c2c(-c3ccc(F)cc3)ccnc21 | -143%
Cc1cccc(CN2CCC3(CC(C(=O)NCC(C)C)=NO3)C2)c1 (stereo not drawn) | -93.1%
COc1ccc(-n2cccn2)c(CN2CCC(O)(CO)CC2)c1 | -36%
O=C(c1ccco1)N1CCC2(CCCN(c3ncccn3)C2)C1 (stereo not drawn) | -59%
O=C(c1ccc(F)cc1)N1CC[C@H]2[C@H]1CCN2CC1CCOCC1 | -112%
c1ccc(CN2CCc3ncnc(-c4cccnc4)c3CC2)nc1 | -71.1%
Cc1nc(C)n(CC2CCCN2CCCOc2ccc(C#N)cc2)n1 (stereo not drawn) | -33.2%
CN(C)CC1(O)CCCN(C(=O)Cc2ccc(Cl)c(Cl)c2)C1 (stereo not drawn) | 58.9%
CC(C)(CN1C[C@H](Nc2ncccn2)[C@@H](C2CC2)C1)N1CCOCC1 | 50.5%
